These results are taken from PubChem BioAssay.

Test [1] is described as follows: compounds binding Alexa647 anti-His antibody – biochemical, small-molecule microarray, 635 nm fluorescence, artefact control for SMM control protein annotation, primary screen (AID 1128).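 Further: score merges feature fluorescence with signal-to-noise for each printed compound spot.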 Conditions: higher = more signal.
Test [2] deals with Human papillomavirus type 1a E7 protein (residues 1-88). Briefly: HPV1a E7 small-molecule binders, primary screen, biochemical, small-molecule microarray, residues 1-88, 635 nm (AID 1129). The note with it: small-molecule microarray binding, fluorescence 635 nm; higher = more signal.
The target in test [3] is Focal adhesion kinase 1 (Homo sapiens) (UniProt Q05397). Description: PTK2 protein binding on printed compound slides – biochemical, small-molecule microarray, 635/667 nm fluorescence, BSA, DTT, primary screen (AID 1130).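 Further: composite of spot emission at 667 nm and signal to noise over triplicate slides.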 The note with it: 635 nm fluorescence, higher = more signal.
Sequence of Focal adhesion kinase 1 (Homo sapiens) (Q05397 whole entry, looked up): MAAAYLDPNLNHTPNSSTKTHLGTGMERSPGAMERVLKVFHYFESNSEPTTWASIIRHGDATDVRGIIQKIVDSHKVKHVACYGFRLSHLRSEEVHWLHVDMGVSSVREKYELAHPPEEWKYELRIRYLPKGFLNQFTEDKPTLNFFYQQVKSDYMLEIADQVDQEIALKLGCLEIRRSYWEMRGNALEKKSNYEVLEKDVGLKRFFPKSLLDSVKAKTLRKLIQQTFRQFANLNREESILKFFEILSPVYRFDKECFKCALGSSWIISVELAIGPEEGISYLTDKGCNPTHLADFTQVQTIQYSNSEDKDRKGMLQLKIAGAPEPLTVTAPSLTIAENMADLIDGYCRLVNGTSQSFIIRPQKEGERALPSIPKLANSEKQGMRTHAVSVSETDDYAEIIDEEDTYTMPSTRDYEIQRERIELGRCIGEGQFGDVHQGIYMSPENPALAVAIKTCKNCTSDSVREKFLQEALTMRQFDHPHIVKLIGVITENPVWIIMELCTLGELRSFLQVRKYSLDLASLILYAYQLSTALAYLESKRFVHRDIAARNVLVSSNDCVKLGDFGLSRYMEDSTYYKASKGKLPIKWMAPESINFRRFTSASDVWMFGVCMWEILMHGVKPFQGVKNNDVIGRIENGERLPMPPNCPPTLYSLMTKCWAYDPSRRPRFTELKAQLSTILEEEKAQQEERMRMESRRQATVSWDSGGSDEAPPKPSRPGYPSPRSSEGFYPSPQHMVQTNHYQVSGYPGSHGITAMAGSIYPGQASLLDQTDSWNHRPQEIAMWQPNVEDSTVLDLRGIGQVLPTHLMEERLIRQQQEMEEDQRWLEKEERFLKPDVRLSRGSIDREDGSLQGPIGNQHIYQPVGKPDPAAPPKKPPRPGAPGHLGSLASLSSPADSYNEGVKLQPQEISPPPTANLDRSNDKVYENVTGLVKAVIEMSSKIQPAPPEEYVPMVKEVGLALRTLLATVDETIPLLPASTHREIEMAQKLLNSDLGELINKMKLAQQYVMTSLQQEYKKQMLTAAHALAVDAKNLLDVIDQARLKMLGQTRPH
Test [4] has as its system Fibrinogen (Alexa647-labelled). Description: Alexa647-fibrinogen binding to printed small molecules – biochemical, small-molecule microarray, 635/667 nm fluorescence, artefact control for SMM control-protein annotation, profiling panel (AID 1131).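 Further: z-score merges 667 nm fluorescence with per-spot signal-to-noise over triplicate slides.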 Conditions: fibrinogen-A647 binding fluorescence, higher = more signal.
In test [5] the target is Follistatin (Homo sapiens) (UniProt P19883). Description: FST protein binding to printed compounds – biochemical, small-molecule microarray, 635/667 nm fluorescence, primary screen (AID 1132). The note with it: 635 nm fluorescence, higher = more signal.
Sequence of Follistatin (Homo sapiens) (P19883 whole entry, looked up): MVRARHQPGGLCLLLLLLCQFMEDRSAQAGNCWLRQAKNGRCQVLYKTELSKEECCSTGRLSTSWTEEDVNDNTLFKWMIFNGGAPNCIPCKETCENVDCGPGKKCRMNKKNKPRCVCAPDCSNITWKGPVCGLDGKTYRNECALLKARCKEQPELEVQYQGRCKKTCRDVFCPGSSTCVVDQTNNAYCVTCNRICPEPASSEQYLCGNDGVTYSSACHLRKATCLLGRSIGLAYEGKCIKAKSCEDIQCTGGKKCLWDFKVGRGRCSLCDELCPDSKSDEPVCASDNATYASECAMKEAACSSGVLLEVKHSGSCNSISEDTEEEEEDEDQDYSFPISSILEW
The target in test [6] is Fibroblast growth factor 2 (Homo sapiens) (UniProt P09038). Description: basic fibroblast growth factor binding to printed compounds – biochemical, small-molecule microarray, 635/667 nm fluorescence, primary screen (AID 1133). The note with it: FGF2, fluorescence 635/667, higher = more signal.
Sequence of Fibroblast growth factor 2 (Homo sapiens) (P09038 whole entry, looked up): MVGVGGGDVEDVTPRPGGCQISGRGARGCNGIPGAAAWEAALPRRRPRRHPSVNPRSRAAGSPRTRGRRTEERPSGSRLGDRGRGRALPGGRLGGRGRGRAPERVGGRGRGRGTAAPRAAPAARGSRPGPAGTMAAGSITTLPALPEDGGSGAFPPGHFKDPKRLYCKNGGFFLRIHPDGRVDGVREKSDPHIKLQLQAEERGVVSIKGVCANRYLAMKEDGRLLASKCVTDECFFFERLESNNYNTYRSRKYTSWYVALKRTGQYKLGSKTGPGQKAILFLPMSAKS
Test [7] can be described thus: JC-1 mitochondrial potential readout, lung cancer cells – cell-based, A549, JC-1 fluorescence, basal, 24 h, 100 nL, profiling panel (AID 1138).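 Further: A549 lung adenocarcinoma cells under basal conditions with no added stimulus; test concentration not given here.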 Conditions: higher = more signal.
For test [8], the system named is Lefty1. Briefly: Lefty1 protein binding to printed compounds – biochemical, small-molecule microarray, 635/667 nm fluorescence, primary screen (AID 1139). The note with it: fluorescence 635/667, higher = more signal.
Test [9] concerns wheat germ agglutinin (Triticum aestivum), Alexa647-labelled. Description: Alexa647-WGA lectin binding to printed small molecules – biochemical, small-molecule microarray, 635/667 nm fluorescence, artefact control for SMM control-protein annotation, profiling panel (AID 1140).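 Further: score merges 667 nm feature emission with signal to noise over triplicate slides.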 The note with it: WGA-A647 binding, 635 nm fluorescence, higher = more signal.
Test [10] concerns the target Luciferin 4-monooxygenase (Photinus pyralis) (UniProt P08659). Briefly: inhibition of purified Photinus pyralis luciferase – biochemical, luminescence, purified enzyme, 2006 set, primary screen (AID 1141).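 Further: cell-free assay with purified firefly luciferase at 100 ng per well in PBS; test concentration not given here.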 The note with it: purified firefly luciferase, SteadyGlo luminescence, 30 min; higher = more signal, called active from +8 up or from −8 down.
The subject of test [11] is Wnt5a (protein binding on small-molecule microarray). Description: small molecules binding Wnt5a protein – biophysical, small-molecule microarray, 635/667 nm fluorescence, primary screen (AID 1142).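 Further: fluorescence read at 667 nm with signal to noise per printed feature.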 The note with it: 635 nm fluorescence, higher = more signal.
A short description of test [12]: ATP-based viability of Huh7 replicon cells – cell-based, CellTiter-Glo luminescence, basal, 48 h, cytotoxicity control for HCV replication inhibitor project, primary screen (AID 1143).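 Further: Huh7 hepatoma cells carrying a hepatitis C replication reporter with no stimulus; test concentration not given here.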 The note with it: higher = more signal, called active from +8 up or from −8 down.
Test [13] is described as follows: Pseudomonas biofilm growth suppression – PAO1 strain, BacTiter-Glo luminescence, LB-PBS, primary screen (AID 1144). The note with it: P. aeruginosa PAO1 biofilm, 12 h, higher = more signal.
Test [14] is described as follows: basal CRE-LacZ reporter activity in PC12 – cell-based, unstimulated, primary screen (AID 1145). The note with it: no forskolin, luminescence, 4.5 h, higher = more signal, called active from +8 up or from −8 down.
Test [15] is described as follows: forskolin-driven CRE-LacZ activity in PC12 – cell-based, CRE-LacZ reporter, forskolin-stimulated, primary screen (AID 1146).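 Further: PC12 cells with 6xCRE LacZ reporter stimulated by forskolin 10 µM; beta-galactosidase reporter signal reflecting CREB driven transcription.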 Conditions: luminescence, 4.5 h, higher = more signal, called active from +8 up or from −8 down.
The target of test [16] is Streptavidin (Streptomyces avidinii) (UniProt P22629). Description: compounds binding control protein streptavidin – biophysical, small-molecule microarray, 635/667 nm fluorescence, artefact control for SMM compound annotation, primary screen (AID 1147).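 Further: signal reflects streptavidin binding to arrayed compounds as a control protein.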 The note with it: higher = more signal.
Sequence of Streptavidin (Streptomyces avidinii) (P22629 whole entry, looked up): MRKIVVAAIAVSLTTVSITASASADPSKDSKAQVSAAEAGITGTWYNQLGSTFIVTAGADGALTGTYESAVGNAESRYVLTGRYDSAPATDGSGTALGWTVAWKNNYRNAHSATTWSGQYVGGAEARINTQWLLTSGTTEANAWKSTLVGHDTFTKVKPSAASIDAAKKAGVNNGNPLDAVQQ
Test [17] is described as follows: probe aInhba binding on compound microarray – biochemical, small-molecule microarray, 635/667 nm fluorescence, primary screen (AID 1148).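 Further: score merges 667nm spot fluorescence with signal-to-noise for antibody binding to printed compounds.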 Conditions: higher = more signal.
For test [18], the target named is Torsin-1A (Homo sapiens) (UniProt O14656). Briefly: TOR1A wild-type binding on microarray – cell lysate, small-molecule microarray, lysate, 635/667 nm, primary screen (AID 1149). The note with it: COS7 hTOR1A-WT lysate, 635 nm fluorescence, higher = more signal.
Sequence of Torsin-1A (Homo sapiens) (O14656 whole entry, looked up): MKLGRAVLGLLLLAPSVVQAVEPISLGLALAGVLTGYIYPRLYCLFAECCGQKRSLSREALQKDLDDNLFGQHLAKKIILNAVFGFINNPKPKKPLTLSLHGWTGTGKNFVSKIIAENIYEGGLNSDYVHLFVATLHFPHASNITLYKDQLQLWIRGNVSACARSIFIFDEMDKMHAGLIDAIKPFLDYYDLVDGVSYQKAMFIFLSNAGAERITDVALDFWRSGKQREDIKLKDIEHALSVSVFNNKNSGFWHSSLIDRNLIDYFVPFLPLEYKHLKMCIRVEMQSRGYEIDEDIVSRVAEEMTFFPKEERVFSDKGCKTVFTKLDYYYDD
Test [19] has the same target. Description: torsin A mutant lysate binding on microarrays – cell lysate, small-molecule microarray, COS7 lysate, 635/667 nm fluorescence, primary screen (AID 1150).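 Further: score pools 667 nm emission and signal to noise measuring lysate protein binding.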 The note with it: COS7 hTOR1A mutant lysate, 635 nm fluorescence, higher = more signal.
Test [20] deals with Sonic hedgehog protein (Shh). Description: Sonic hedgehog microarray binding compounds – biochemical, small-molecule microarray, 635/667 nm fluorescence, primary screen (AID 1151).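 Further: Shh protein binding to compounds spotted on small-molecule microarray slides; score combines spot fluorescence intensity with signal-to-noise across triplicate slides.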 The note with it: 635 nm fluorescence, higher = more signal.

Active and inactive are the calls of the source. Unless noted, how the calls were made is not given here.

Sequence of Luciferin 4-monooxygenase (Photinus pyralis) (P08659 whole entry, looked up): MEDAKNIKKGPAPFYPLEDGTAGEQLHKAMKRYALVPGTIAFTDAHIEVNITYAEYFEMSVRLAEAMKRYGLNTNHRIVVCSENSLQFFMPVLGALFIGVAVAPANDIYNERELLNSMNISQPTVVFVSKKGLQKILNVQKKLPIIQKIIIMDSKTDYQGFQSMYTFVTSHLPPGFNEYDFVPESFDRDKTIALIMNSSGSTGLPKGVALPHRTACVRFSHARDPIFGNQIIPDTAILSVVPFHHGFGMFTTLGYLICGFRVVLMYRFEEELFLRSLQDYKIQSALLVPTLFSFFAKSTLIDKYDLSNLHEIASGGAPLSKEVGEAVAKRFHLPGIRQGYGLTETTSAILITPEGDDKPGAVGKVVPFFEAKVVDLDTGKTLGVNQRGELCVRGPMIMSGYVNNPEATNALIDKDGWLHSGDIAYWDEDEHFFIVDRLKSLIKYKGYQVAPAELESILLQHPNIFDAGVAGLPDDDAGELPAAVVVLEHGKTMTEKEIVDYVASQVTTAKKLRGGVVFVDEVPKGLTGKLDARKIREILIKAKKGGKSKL

Take `CCCNC(=O)[C@@]1(c2ccc([N+](=O)[O-])cc2)CC(=O)N(CC23CC4CC(CC(C4)C2)C3)[C@@H]1c1ccc(CO)cc1`: the composite z-score in test [1] amounted to 1.19; in test [2], 1.04; in [3] it was 0.117; in test [4], 0.356; in test [5] it was 0.509; in [6], 1.23. The composite z-score is -0.197 in [8]; -0.109 in test [9]; 0.4 in [11]; -0.204 in test [16]; -0.272 in test [17]; 0.0865 in test [18]. In addition, the composite z-score in [19] was determined as 0.319; in [20] it was 0.34. The z-score was 0.582 in test [7]; 0.494 (inactive) in test [10]; -5.17 (inactive) in [12]; -0.293 (inactive) in [13]; 0.531 (inactive) in [14]; -0.312 (inactive) in test [15].

For `Cc1ccc(S[C@]2(C(=O)NC3CC3)CC(=O)N(Cc3ccccc3)[C@@H]2c2ccc(CO)cc2)cc1`, the composite z-score in test [1] is 0.116; in test [2] it was -0.663; in [3] it was -0.526; in test [4] it was -0.816; in [5], -0.432; in test [6], -0.596. Further, the composite z-score in [8] is -0.663; in [9], 0.222; in test [11] it was -0.144; in test [16], -0.807; in test [17], -0.0762; in test [18], -0.559. Also, the composite z-score in [19] is -0.906; in [20], -0.863. The z-score in test [7] was 0.424; in test [10] it was -0.585 (inactive); in test [12], 0.103 (inactive); in test [13], 0.396 (inactive); in test [14], -0.295 (inactive); in [15], 0.473 (inactive).

Turning to `COCCOC(=O)N1C(=O)[C@@]2(c3cc(C#CC4(O)CCCCCC4)ccc31)[C@H](C(=O)N1CCCCCCC1)[C@H]1C(=O)O[C@H](c3ccccc3)[C@H](c3ccccc3)N1[C@@H]2c1ccccc1OCCO`, the composite z-score in test [1] was 1.24; in test [2] it was 1.22; in [3], 0.808; in test [4], 0.832; in test [5], 1.42; in test [6], 1.11. Besides, the composite z-score came to 0.955 in test [8]; 1.39 in [9]; 0.647 in [11]; 1.96 in test [16]; 1.22 in test [17]; 0.601 in test [18]. Further, the composite z-score in test [19] came out at 1.26; in test [20], 1.37. The z-score in test [7] is -1.04; in test [10] it was -0.969 (inactive); in test [12], -5.2 (inactive); in test [13], 0.148 (inactive); in test [14], 0.749 (inactive); in test [15] it was -0.551 (inactive).

On to `[N-]=[N+]=NCc1ccccc1C[C@@]1(C(=O)NCC(O)CO)N=C(c2ccc(OCCCO)cc2)O[C@@H]1c1ccccc1CN=[N+]=[N-]` (stereo not given in full), for which the composite z-score was -0.0645 in test [1]; 1.23 in [2]; 0.919 in [3]; 0.971 in test [4]; 1.28 in test [5]; 1.6 in test [6]. Further, the composite z-score was -0.83 in [8]; 0.91 in test [9]; 0.604 in [11]; 1.43 in test [16]; 0.533 in [17]; 0.441 in test [18]. The values for the composite z-score in [19] and in test [20] were 1.39 and -0.393, respectively. Also, the z-score is 0.16 in [7]; 0.782 (inactive) in [10]; -1.84 (inactive) in test [12]; -0.376 (inactive) in test [13]; -0.435 (inactive) in [14]; -0.554 (inactive) in test [15].

As for `CCOC(=O)C[C@H]1[C@H](OC(=O)c2ccc(C(=O)c3ccccc3)cc2)[C@@H](NC(=O)C2CCCCC2)c2cc(OCCCO)ccc2N1C(=O)c1ccccc1`, the composite z-score was 0.447 in [1]; 0.881 in test [2]; 0.211 in test [3]; 0.636 in test [4]; 0.27 in [5]; 0.0816 in [6]. Also, the composite z-score in [8] stood at 0.166; in test [9], 0.203; in test [11], 0.177; in [16], 0.767; in test [17], 0.58; in test [18] it was 0.342. Besides, the composite z-score in test [19] came out at 0.358; in test [20], 1.31. Moreover, the z-score in test [7] is 2.14; in [10], -0.46 (inactive); in test [12], -0.361 (inactive); in test [13] it was 0.441 (inactive); in test [14] it was 2.06 (inactive); in [15] it was -0.0298 (inactive).

`COC(=O)[C@@]1(Cc2ccc(OC)cc2)[C@H]2c3cc(C(=O)N(C)C)n(Cc4c(OC)[nH]cc(C)c4=O)c3C[C@H]2CN1C(=O)c1ccccc1`: the composite z-score in [1] was -0.13; in test [2], 0.66; in test [3], 0.66; in test [4], 0.324; in test [5], 0.326; in test [6], -0.123. Also, the composite z-score was -0.144 in [8]; 0.59 in [9]; -0.0522 in test [11]; -0.0748 in test [16]; 0.0882 in [17]; 0.0857 in test [18]. Further, the composite z-score in test [19] is 1.16; in [20] it was -1.1. Moreover, the z-score was 0.539 in test [7]; 0.151 (inactive) in test [10]; -0.857 (inactive) in [12]; 0.0281 (inactive) in [13]; -0.185 (inactive) in test [14]; 0.69 (inactive) in test [15].

For `CN(C)C(=O)[C@@]1(CCC(=O)OC(C)(C)C)N=C(c2ccc(OCCCO)cc2)O[C@H]1c1ccccc1`, the composite z-score in [1] was 3.44; in test [2], 1.11; in test [3], 0.384; in [4], 0.65; in test [5] it was 0.381; in [6], -0.309. The composite z-score in test [8] is -0.943; in test [9], 0.798; in test [11], 0.257; in [16] it was 0.0732; in test [17], 0.776; in test [18], 0.635. Further, the values for the composite z-score in test [19] and in [20] were 1.74 and -0.467, respectively. The z-score in test [7] was -0.457; in [10] it was -0.874 (inactive); in test [12] it was -4.42 (inactive); in test [13], -0.573 (inactive); in test [14], 0.195 (inactive); in [15], -1.4 (inactive).

Take `CCOC(=O)[C@H]1C/C=C/C[C@H](C(=O)OCC)C(=O)O[C@H]2[C@@H](OC)O[C@H](CO)[C@@H](OC(=O)Nc3ccc4c(c3)OCO4)[C@@H]2OC1=O`: the composite z-score was 2.08 in [1]; 1.2 in test [2]; 0.528 in [3]; 0.485 in test [4]; -0.114 in test [5]; 0.254 in test [6]. For the same compound, the composite z-score in test [8] is 0.403; in test [9], -0.115; in test [11], 0.285; in test [16], -0.0265; in [17], 0.0342; in test [18], 0.687. The results for the composite z-score in [19] and in test [20] were 0.126 and 0.903, respectively. For the same compound, the z-score was -1.25 in test [7]; -1.93 (inactive) in test [10]; -6.55 (inactive) in [12]; -0.353 (inactive) in test [13]; 0.484 (inactive) in test [14]; -1.61 (inactive) in test [15].

In the case of `CCCCCN1CC=CC23O[C@@H]4/C=C\CCC(C)OC(=O)C4[C@H]2C(=O)N(CCCCCO)[C@@H]3C1=O` (stereo not given in full), the composite z-score in [1] is -0.0232; in test [2] it was -0.413; in [3] it was -0.0791; in [4], -1.46; in test [5] it was -0.35; in test [6] it was 0.517. Also, the composite z-score in [8] was 0.184; in [9] it was 0.233; in test [11], -1.01; in test [16], -1.33; in test [17], -0.182; in test [18], -0.798. Further, the composite z-score in test [19] was 0.815; in test [20] it was -0.0084. The z-score is -0.108 in test [7]; -2.73 (inactive) in test [10]; 0.292 (inactive) in test [12]; -1.35 (inactive) in [13]; -0.492 (inactive) in test [14]; 0.069 (inactive) in test [15].
